# Screen size: about 48,000 compounds; about 13,000 (27%) showed an effect of 50% or more. This is one part of the list.
# System: Wolbachia pipientis
# Assay: Anti-Wolbachia Cell-Based Screen
# Type: functional
# Parameters: scale not given: in the data most compounds retested in dose-response had high values
# Conditions: 5 µM
row,SMILES,Percent Effect [%]
1,Cc1nnc(C(C)N2CCCN(Cc3ccc(F)cc3)CC2)o1 (stereo unspecified),92.55
2,COc1cc(CN(C(=O)Nc2cccnc2OC)C2CC2)ccc1O,-7.175
3,O=C(NCc1csc2ccccc12)NCC1(O)CCSC1 (stereo unspecified),-14.62
4,COc1ccccc1NC(=O)NCC(O)(c1ccccc1)C1CC1 (stereo unspecified),10.27
5,CC(C)CN1CC(c2nc(CCc3ccccc3)n[nH]2)CC1=O (stereo unspecified),6.531
6,CNS(=O)(=O)CCCN1CCN(C(C)c2cccnc2)CC1 (stereo unspecified),7.44
7,CC1CN(C)CCN1C(=O)c1ccn(-c2cccc(Cl)c2)n1 (stereo unspecified),-2.456
8,O=C(CCS(=O)(=O)c1ccccc1)NCCCn1cccn1,91.43
9,COc1cccc(-n2c(SCC(=O)O)nnc2-c2cn[nH]c2)c1,1.781
10,Cc1ccc(F)c(OC2(C(=O)O)CCN(C(=O)C3CCCC3)CC2)c1,-29.08
11,O=C1CC(Cc2ccc(NC(=O)c3cccc(F)c3)cc2)C(=O)N1 (stereo unspecified),-11.36
12,CCC(=O)c1ccc(OCC(=O)NCC2CCCO2)cc1 (stereo unspecified),8.672
13,CC(C)(C)CN1Cc2cc3c(cc2NCCC1=O)OCO3,93.04
14,CNS(=O)(=O)c1cc(C(=O)N(C)Cc2sccc2C)c(C)o1,-10.4
15,Cc1cc2n(n1)CC(CNC1CCN(c3ccc(F)cc3)CC1)CN2 (stereo unspecified),8.147
16,Cc1ccc(CN(C)C(=O)C(C)n2ccnc2C(C)C)o1 (stereo unspecified),90.15
17,Cc1ccc(N2C[C@H]3OCC[C@H]3[C@H](C(=O)NC3CCCC3)C2)nn1,11.3
18,Cc1nc(CN2C[C@H]3C[C@H](C(=O)NCC4CC4)N(C)[C@H]3C2)cs1.O=C(O)C(F)(F)F.O=C(O)C(F)(F)F.O=C(O)C(F)(F)F,116.2
19,Cc1nnc2n1CCN(C(=O)C(OC1CCCC1)c1ccccc1)C2 (stereo unspecified),0.08716
20,O=C(O)C(F)(F)F.c1ccc(CN2Cc3nccn3CC(Cn3cccn3)C2)nc1 (stereo unspecified),97.11
21,CC(C)C(=O)NC1COC2(CCN(C(=O)c3cccnc3)CC2)C1 (stereo unspecified),16.59
22,CC(C)N1CC(C(=O)NCc2ccnc(-n3cccn3)c2)CC1=O (stereo unspecified),-4.025
23,CN(C)C(=O)N1CCN(CCCOc2ccccc2)[C@H]2CS(=O)(=O)C[C@H]21,-34.84
24,COCCc1noc(-c2ccc(-c3cc[nH]n3)nc2)n1,6.666
25,Cc1ccc2nc(C3CCCN(Cc4ccccc4)C3)nc(O)c2c1 (stereo unspecified),104.3
26,Cc1nc(C2CCN(C(=O)c3ccc(Cl)s3)CC2)cc(=O)[nH]1,-8.54

row,SMILES,Percent Effect [%]
1,Cc1ccc(NC(=O)c2cccc(N(C)C)c2)nc1,-7.622
2,O=C(c1coc(CN2CCN(c3ccccc3F)CC2)n1)N1CCCC1,-9.887
3,CN(Cc1cc(Cl)ccc1Cl)Cc1ncnn1C,20.54
4,c1cc(-c2ccc(CN3CCC4(CCNCC4)CC3)s2)[nH]n1,13.89
5,CCCN(Cc1cccnc1)C1CC(C)(C)NC(C)(C)C1.O=C(O)CC(O)(CC(=O)O)C(=O)O,90.76
6,CCC(C)N1Cc2c(C(=O)N3CCCC3)nn(C)c2C1.O=C(O)C(F)(F)F (stereo unspecified),4.311
7,CCOC(=O)N1CCC(NC(=O)c2cccc(C3CCCNC3)c2)CC1 (stereo unspecified),94.34
8,CCN(C)CC1CCN(C(=O)Nc2ccc(-c3cc[nH]n3)cc2)C1 (stereo unspecified),2.001
9,O=C(NCCN1CCOCC1)Nc1cnc2cc(Cl)ccc2c1O,96.85
10,CC1COCCN1Cc1nc(C(C)(C)C)no1 (stereo unspecified),110.8
11,COCCN1CCN(Cc2coc(-c3ccccc3Cl)n2)CC1,-11.13
12,N#Cc1ccc(SCCCO)c(F)c1,-3.443
13,O=S(=O)(CCO)Cc1ccc(OCC(F)(F)F)cc1,1.249
14,CN(CCNC(=O)c1scnc1Cl)c1ccccc1,-4.925
15,Cc1nc(C)n(CC2CCCN(CC(=O)N3CCCC3)C2)n1 (stereo unspecified),118.1
16,CC1CN(C)CCN1C(=O)c1cnn(-c2cccc(Cl)c2)c1 (stereo unspecified),91.23
17,Cc1nc(CN2CCC(CNC(=O)C3(C#N)CCCC3)CC2)oc1C,-2.689
18,Cc1cnn(C2CCCN(C(=O)c3sccc3C#N)C2)c1 (stereo unspecified),1.519
19,CCc1nnc2n1CCN(CC(=O)Nc1cc(C(C)(C)C)nn1C)C2,-9.721
20,CCN1C(=O)CCC12CCN(S(=O)(=O)c1ccc(C#N)cc1)CC2,5.403
21,Cc1nc(Cn2cnc3c(c(Br)nn3C)c2=O)cs1,-1.874
22,COCCC(=O)N1CCN(C)c2ncccc2C1,-0.6435
23,CC(C)NC(=O)N1CCC2(CC1)Cc1ccccc1CNC2=O,106.4
24,O=C(NCc1cc(Br)cs1)Nc1cn[nH]c1,79.99
25,CC(C)=CCCC(C)CN1CCC(n2cc(C(=O)NCCO)nn2)CC1 (stereo unspecified),-5.673

# — ChEMBL document CHEMBL3988442, “University of Dundee, Small-Polar-MMV Screening Library” (2021)
